Common to all, as to assay: PBM binding z-score (relative to random genomic background probes); higher = stronger binding; sequences stand for … in GC…GCGATTGACAGCGTAGAATGAAGG
In assay [1] the test system is FXR:RXRa (NR concentration 270 nM, RXRa partner concentration 90 nM). The procedure, abridged: (§1)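 Each nuclear receptor dimer, without ligand, was incubated for 1 h on custom Agilent 4×180K protein-binding microarrays. Binding was detected with antibodies against each partner (one per run), and scanned fluorescence was regression-normalized. The binding z-scores are referenced to random human genomic background probes.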

In assay [2] the test system is LXRa:RXRa (NR concentration 270 nM, RXRa partner concentration 90 nM). In a few lines: as §1
Assay [3] relates to LXRa homodimer (NR concentration 270 nM). In a few lines:
as §1

For assay [4], the system named is LXRb:RXRa (NR concentration 270 nM, RXRa partner concentration 90 nM). In a few lines: as §1
The subject of assay [5] is LXRb homodimer (NR concentration 270 nM). In a few lines:
as §1

Assay [6] relates to PPARa:RXRa (NR concentration 270 nM, RXRa partner concentration 90 nM). In a few lines:
as §1

Assay [7] has as its system PPARg:RXRa (NR concentration 180 nM, RXRa partner concentration 90 nM). In a few lines: as §1
The test system of assay [8] is PPARg:RXRa 270nM:90nM, anti-RXR (NR concentration 270 nM, RXRa partner concentration 90 nM). In a few lines:
as §1

In assay [9] the test system is PPARg:RXRa 30nM:10nM, anti-RXR (NR concentration 30 nM, RXRa partner concentration 10 nM). In a few lines: as §1
Assay [10] concerns PPARg:RXRa 90nM:30nM, anti-RXR (NR concentration 90 nM, RXRa partner concentration 30 nM). In a few lines:
as §1

Assay [11] deals with PPARg:RXRa DBDmut IVT, anti-RXR (DBD mutation: RXRa K156A/R161A, NR concentration 270 nM, RXRa partner concentration 90 nM). In a few lines: as §1
The test system of assay [12] is PPARg:RXRa IVT, anti-PPARg (NR concentration 270 nM, RXRa partner concentration 90 nM). In a few lines:
as §1

Assay [13] has as its system PPARg DBDmut:RXRa IVT, anti-PPARg (DBD mutation: PPARg1 K132A/R137A, NR concentration 270 nM, RXRa partner concentration 90 nM). The procedure, abridged:
as §1

Assay [14] relates to PPARg DBDmut IVT, anti-PPARg (DBD mutation: PPARg1 K132A/R137A, NR concentration 270 nM). In a few lines: as §1
The subject of assay [15] is PPARg homodimer (NR concentration 180 nM). In a few lines:
as §1

Assay [16] concerns PXR:RXRa (NR concentration 270 nM, RXRa partner concentration 90 nM). The procedure, abridged:
as §1

For assay [17], the system named is PXR homodimer (NR concentration 270 nM). The procedure, abridged: as §1
Assay [18] concerns RARa:RXR (NR concentration 270 nM, RXRa partner concentration 90 nM). In a few lines: as §1
Assay [19] deals with RARa homodimer (NR concentration 270 nM). The procedure, abridged:
as §1

Assay [20] relates to RARb:RXRa (NR concentration 270 nM, RXRa partner concentration 90 nM). The procedure, abridged:
as §1

In the supplement of paper PMC6555819 one finds PBM binding z-score data, which are given here for seven sequences.

As for CCGACTGGGACAGAAAGGTTACCATACCATCCGG, the PBM binding z-score in assay [1] was 0.177; in assay [2], 0.493; in [3], -0.124; in assay [4] it was 0.512; in [5] it was -1.05; in assay [6], 1.71. Also, the PBM binding z-score in [7] is 1.4; in assay [8], 1.74; in assay [9], 0.364; in assay [10] it was 1.34; in [11], 0.593; in [12], 1.09. For the same sequence, the PBM binding z-score in [13] was -0.448; in [14], -0.875; in [15], 1.09; in assay [16], 1.01; in [17], 0.0178; in [18] it was 1.63. Moreover, the values for the PBM binding z-score in [19] and in [20] were -0.302 and 1.47, respectively.
For the sequence TAATATAGGTAAAAGGTGAAAGTCGGTGTGGTAA, the PBM binding z-score is 1.84 in assay [1]; 2.01 in [2]; 0.364 in [3]; 2.04 in assay [4]; 0.134 in [5]; 6.16 in assay [6]. The PBM binding z-score in assay [7] is 10.5; in [8] it was 9.06; in assay [9], 9.53; in assay [10], 10.1; in assay [11], 7.05; in assay [12], 6.22. Further, the PBM binding z-score in assay [13] is 2.17; in [14], 1.62; in [15] it was 2.02; in assay [16], 1.8; in assay [17] it was 0.982; in [18], 3.16. In addition, the PBM binding z-score in assay [19] amounted to 1.75; in [20], 1.94.
Turning to ACTATTAGTTGAGCCGAGGGCAACCGATAGGTTG, the PBM binding z-score in assay [1] was 0.981; in [2], 0.0811; in [3], -0.117; in assay [4], -0.118; in [5] it was 0.161; in [6], 0.302. Besides, the PBM binding z-score in [7] is 0.401; in [8], -0.167; in assay [9] it was -0.144; in assay [10], -0.0304; in [11], -0.387; in assay [12], 0.273. Further, the PBM binding z-score in assay [13] was 0.194; in assay [14], -0.123; in [15], -0.122; in assay [16], 1.43; in assay [17] it was 0.308; in assay [18], 0.433. Further, the PBM binding z-score in [19] amounted to 0.387; in assay [20] it was 1.21.
For the sequence CGTCCAAGGTAAGCAGGTCAGTGAAAGCGACGTG, the PBM binding z-score in [1] is 0.187; in assay [2], -0.0922; in [3] it was -0.204; in [4] it was 0.018; in assay [5] it was -1.12; in assay [6], 1.25. Also, the PBM binding z-score in assay [7] was 0.208; in assay [8] it was 0.427; in assay [9] it was -0.743; in assay [10], -0.154; in assay [11] it was 1.7; in assay [12], 1.91. The PBM binding z-score was -0.624 in [13]; -0.894 in assay [14]; 0.421 in assay [15]; 0.192 in assay [16]; -0.446 in assay [17]; 0.529 in assay [18]. Moreover, the PBM binding z-score was -0.36 in [19] and 1.89 in assay [20].
As for TAGCCTAGGTCAGATCGGTCCAGTATACGCTATA, the PBM binding z-score in assay [1] is 1.8; in assay [2], 0.953; in [3], -0.475; in assay [4] it was 0.809; in [5], -0.111; in [6] it was 1.74. Also, the PBM binding z-score was 0.543 in assay [7]; 0.782 in assay [8]; -0.239 in assay [9]; 0.0897 in [10]; 0.702 in [11]; 1.74 in [12]. Also, the PBM binding z-score in assay [13] is -0.14; in assay [14] it was -0.564; in assay [15], -0.166; in [16], 2.34; in [17], -0.919; in assay [18], 0.948. The PBM binding z-score in assay [19] is -0.74; in assay [20], 2.78.
Consider CAAACTAGGTCAATGTCAAAGTCGGTTTGTGCCA, for which the PBM binding z-score in assay [1] is 3.38; in assay [2], 2.45; in assay [3] it was 0.407; in assay [4], 1.97; in [5], 0.714; in assay [6], 4.9. Also, the PBM binding z-score amounted to 7.78 in assay [7]; 6.44 in assay [8]; 4.27 in assay [9]; 6.04 in [10]; 8.51 in [11]; 8.59 in [12]. Moreover, the PBM binding z-score is 5.32 in [13]; 4.74 in [14]; 2.82 in assay [15]; 1.39 in assay [16]; -0.00687 in [17]; 2.11 in [18]. The PBM binding z-score worked out at 0.756 in assay [19] and 3.86 in [20].
Take TGAATGAGGTTATAAGATCGGGGAACGTTGCAAA: the PBM binding z-score is 1.36 in assay [1]; 1.27 in assay [2]; -0.276 in [3]; 1.05 in assay [4]; 0.228 in assay [5]; 2.6 in assay [6]. Besides, the PBM binding z-score in assay [7] amounted to 0.897; in assay [8], 1.59; in assay [9], 0.637; in assay [10] it was 1.13; in assay [11], 1.5; in assay [12] it was 1.78. The PBM binding z-score in assay [13] was 1.32; in assay [14], 0.272; in assay [15], -0.104; in assay [16] it was 0.636; in assay [17], -0.242; in assay [18] it was 1.05. Also, the values for the PBM binding z-score in assay [19] and in assay [20] were -0.252 and 1.08, respectively.
